The values below come from PubChem BioAssay (NCATS).

Assay [1] can be described thus: qHTS profiling of the MIPE4 collection as inhibitors of Plasmodium falciparum (DD2) proliferation (AID 743345; call rule not given here). The settings on record: P. falciparum Dd2 in erythrocytes, SYBR Green DNA, 72 h; at 28.5 µM (top of the series) unless noted. The gist of the method: (§1)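 Parasite DNA was quantified by SYBR Green I fluorescence (ex 485, em 535 nm) after overnight lysis in saponin/Triton buffer at room temperature. Cultures at 0.3% parasitemia and 2.5% hematocrit were first exposed to compound for 72 h at 37 C; signals were normalised to artemisinin (0.29 uM) and vehicle wells.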
In general terms: qHTS replaces the single test concentration by a dilution series.

A short description of assay [2]: qHTS profiling of the MIPE4 collection as inhibitors of Plasmodium falciparum (DD2) proliferation (Rep 2) (AID 743346; call rule not given here). The settings on record: P. falciparum Dd2 in erythrocytes, SYBR Green DNA, 72 h; at 28.5 µM (top of the series) unless noted. The gist of the method: as §1
A short description of assay [3]: High-throughput drug toxicity screening in the BPDCN cell line Gen2.2 (AID 1224824; call rule not given here;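 note: cells exposed to compounds for 48 h before reading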). The settings on record: Gen2.2 BPDCN cells; at 45.8 µM (top of the series) unless noted. A digest of the protocol: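 CellTiter-Glo luminescence after 48 h compound exposure of Gen2.2 cells; percent activity set with DMSO as 100% and bortezomib (9.2 uM final) as 0%. Cells seeded at 500 per well, RPMI + 10% FBS, 37 °C.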

The nature of assay [4]: High-throughput drug toxicity screening in the BPDCN cell line Cal-1 (AID 1224825; call rule not given here). The settings on record: Cal-1 BPDCN cell viability, qHTS; at 45.8 µM (top of the series) unless noted. A digest of the protocol:
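Viability of the BPDCN line Cal-1 is measured as ATP-based luminescence (CellTiter-Glo) following 48 h incubation with compounds. Percent activity uses DMSO-treated wells as 100% and 9.2 uM bortezomib as 0%.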

A short description of assay [5]: qHTS assay for measurement of the activity of small molecule inhibitors on Zika virus induced Caspase-3 activity in human iPSC derived neural progenitor cells (hNPCs) (AID 1224857). Note: % of control where 0% means no effect; nearly all actives have a fitted effect of over 65% in size. The gist of the method: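 Caspase-3/7 induction by a 6-hour ZIKV infection was quantified with a luminescent Caspase-Glo 3/7 reagent incubated 30 minutes at room temperature. Compounds were preincubated with hNPCs for 1 hour; inhibition was calculated against uninfected and infected control wells.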

The nature of assay [6]: qHTS assay for measurement of the activity of small molecule inhibitors on Zika virus induced Caspase-3 activity in human astrocytoma cells (AID 1224859).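 Note: plate controls were ZIKV-infected untreated cells for no effect and uninfected cells for full effect.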 The gist of the method:
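In SNB-19 cells plated at 250 cells/well and grown 16-20 h, compounds were applied 1 h before ZIKV (2 FFU/cell). Six hours later caspase-3/7 luminescence was recorded.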

Assay [7] in a line: qHTS Screen of the MIPE 4.0 Collection Against Ewings Sarcoma (RDES) (AID 1259252). Note: nearly all actives have a fitted effect of over 35% in size. Note: potency is the fitted concentration of half-maximal effect. A digest of the protocol:
(§2)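 Compound titrations go onto adherent log-phase cells 4 h after seeding, incubate 48 h at 37C, then CellTiter-Glo luminescence reports viability relative to DMSO and cell-free controls.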

The nature of assay [8]: qHTS Screen of the MIPE 4.0 Collection Against Ewings Sarcoma (TC71) (AID 1259253). Note: nearly all actives have a fitted effect of over 40% in size. Note: potency is the fitted concentration of half-maximal effect. The gist of the method: as §2
The nature of assay [9]: qHTS Screen of the MIPE 4.0 Collection Against Ewings Sarcoma (EW8) (AID 1259255).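 For viability: 100% = DMSO-treated cells and 0% = medium-only wells without cells.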 Note: nearly all actives have a fitted effect of over 35% in size. Note: potency is the fitted concentration of half-maximal effect. A digest of the protocol:
as §2

Each structure is given as a SMILES string. Results filed as inconclusive are left out. The source made the active and inactive calls. Unless noted, calls come from the whole dose curve; as a rule, active = well fitted inhibition curve with a large enough effect; inconclusive = small, poorly fitted or top-dose-only effect; inactive = no such curve, though single readings can be large or run the other way.

`COC[C@H](NC(=O)c1cnc(C)s1)C(=O)N[C@@H](COC)C(=O)N[C@@H](Cc1ccccc1)C(=O)[C@@]1(C)CO1` yielded a parasite growth remaining, % of DMSO control (lower = more inhibition) in assay [1] of 7.34%. Besides, the parasite growth, % of control (lower = inhibition) in assay [2] was found to be 12.2%. Besides, the cell viability, % of control (lower = more cytotoxic) in assay [3] came out at 0.973%. In addition, the viability (% of control) in assay [4] came to 3.48%. In addition, the Potency result in assay [5] and in [6] was “inactive” each time. Besides, the Potency in [7] is 0.132 µM (active); in [8], 0.296 µM (active); in assay [9], 0.105 µM (active).

Turning to `CCc1cc(C(C)=NOCc2ccc(C3CCCCC3)c(C(F)(F)F)c2)ccc1CN1CC(C(=O)O)C1`, in assay [1], the parasite growth remaining, % of DMSO control (lower = more inhibition) came to 69.4%. Further, the parasite growth, % of control (lower = inhibition) in assay [2] turned out to be 41.3%. In assay [3], the cell viability, % of control (lower = more cytotoxic) worked out at 68%. Besides, the viability (% of control) in assay [4] stood at 19.7%. The Potency result in [5], in assay [6], in [7], in assay [8] and in [9] was “inactive” throughout.

For the compound `CN[C@H](CC(C)C)C(=O)N[C@H]1C(=O)N[C@@H](CC(N)=O)C(=O)N[C@@H]2C(=O)N[C@H]3C(=O)N[C@H](C(=O)N[C@H](C(=O)O)c4cc(O)cc(O)c4-c4cc3ccc4O)[C@H](O)c3ccc(c(Cl)c3)Oc3cc2cc(c3O[C@@H]2O[C@H](CO)[C@@H](O)[C@H](O)[C@@H]2O[C@H]2C[C@](C)(N)[C@H](O)[C@H](C)O2)Oc2ccc(cc2Cl)[C@H]1O`, the cell viability, % of control (lower = more cytotoxic) in [3] came to 160%. The viability (% of control) in [4] was found to be 93.1%. Moreover, the Potency result in assay [5], in [6], in [7], in assay [8] and in assay [9] was “inactive” each time.

For the compound `C[N+]1(C)[C@@H]2C[C@@H](OC(=O)C(O)(c3cccs3)c3cccs3)C[C@H]1[C@@H]1O[C@@H]12`, the cell viability, % of control (lower = more cytotoxic) in assay [3] is 87.6%. Also, the viability (% of control) in [4] came out at 97.5%. Also, the Potency result in [5], in [6], in assay [7], in assay [8] and in assay [9] was “inactive” each time.

In assay [1], `CCn1c(=O)c2c(nc(C=Cc3ccc(OC)c(OC)c3)n2C)n(CC)c1=O` registered a parasite growth remaining, % of DMSO control (lower = more inhibition) of 83.4%. In [2], this compound showed a parasite growth, % of control (lower = inhibition) of 34.2%. Also, in assay [3], the cell viability, % of control (lower = more cytotoxic) came out at 193%. In addition, the viability (% of control) in assay [4] stood at 99.5%. Besides, the Potency result in [5], in assay [6], in assay [7], in [8] and in assay [9] was “inactive” throughout.

`C=C(C)[C@@H]1CC[C@]2(C)CC[C@]3(C)[C@H](CC[C@@H]4[C@@]5(C)CC[C@H](O)C(C)(C)[C@H]5CC[C@]43C)[C@@H]12` displayed a parasite growth remaining, % of DMSO control (lower = more inhibition) in assay [1] of 92%. The compound further had a parasite growth, % of control (lower = inhibition) in assay [2] of 73.8%. In addition, the cell viability, % of control (lower = more cytotoxic) in [3] stood at 162%. Moreover, in [4], the viability (% of control) was 121%. In addition, the Potency entry in assay [5], in assay [6], in assay [7], in assay [8] and in [9] was “inactive” in each case.

Compound `C[C@@H]1CC[C@@]2(OC1)OC1CC3C4CC=C5CC(O)CCC5(C)C4CCC3(C)C1[C@@H]2C` (some centres not stated) returned a parasite growth remaining, % of DMSO control (lower = more inhibition) in assay [1] of 97.8%. Further, the parasite growth, % of control (lower = inhibition) in assay [2] was 64.4%. Also, the cell viability, % of control (lower = more cytotoxic) in [3] came to 128%. Moreover, the viability (% of control) in [4] is 115%. Also, the Potency entry in assay [5], in assay [6], in [7], in assay [8] and in [9] was “inactive” throughout.

Compound `C=CCNC1=C2C[C@@H](C)C[C@H](OC)[C@@H](O)[C@@H](C)C=C(C)[C@H](OC(N)=O)[C@@H](OC)C=CC=C(C)C(=O)NC(=CC1=O)C2=O` returned a parasite growth remaining, % of DMSO control (lower = more inhibition) in [1] of 7.22%. In addition, in assay [2], the parasite growth, % of control (lower = inhibition) stood at 9.89%. The cell viability, % of control (lower = more cytotoxic) in [3] stood at 6.66%. Also, the viability (% of control) in assay [4] worked out at 5.31%. The Potency entry in assay [5] and in assay [6] was “inactive” in each case. The figures for the Potency in assay [7], in [8] and in [9] were 6.62 µM (active), 3.72 µM (active) and 10.5 µM (active), respectively.

`COc1cc(O)c2c(c1)C1OC1C[C@H](O)[C@H](O)C(=O)C=CC[C@H](C)OC2=O` (some centres not stated): the parasite growth remaining, % of DMSO control (lower = more inhibition) in assay [1] is 10.6%. In assay [2], this compound registered a parasite growth, % of control (lower = inhibition) of 6.84%. In assay [3], the cell viability, % of control (lower = more cytotoxic) was found to be 3.33%. Besides, the viability (% of control) in [4] is 5.65%. The Potency entry in assay [5] and in assay [6] was “inactive” each time. Further, the Potency is 16.6 µM (active) in assay [7], 11.8 µM (active) in assay [8] and 7.43 µM (active) in assay [9].
